PubChem BioAssay AID652053 (Broad Institute, 2013)
The campaign covered roughly 1,300 compounds. About 930 (72%) were called active.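 Rule for the calls: active = fitted curve reaches 40% activation signal increase at or below the top valid tested concentration in every replicate test; inconclusive = replicate tests disagree in their calls; inactive = all replicate tests inactive, including effects opposite the expected signal rise.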 The set was probably picked from earlier hits. The list is a sample of the results. Results with a measured potency or affinity are listed apart.

test: suppression of miR-122 activity, Renilla luciferase sensor – cell-based, Huh7 psiCHECK-miR122, cherry-pick, dose response (AID 652053); settings: Huh7 psiCHECK-miR122 Renilla luciferase reporter, 48 h; series mostly up to 35 µM; activation (miR-122 inhibition): at the top concentration

SMILES	activation (miR-122 inhibition)
O=C(CN(Cc1cccs1)S(=O)(=O)c1ccc(S(=O)(=O)NC2CCCCC2)cc1)Nc1ccccc1	-3.3% (inactive)
C=CCN=C1NN=C(c2ccc3c(c2)OCCO3)CS1	19.4% (inactive)
CC(=O)N1N=C(c2ccccc2)CC1c1cccs1 (stereo unspecified)	1.31% (inactive)
CCC(=O)N1[C@H](CN(C)C(C)=O)[C@@H](c2ccc(C3=CCCC3)cc2)[C@@H]1CO	3.62% (inactive)
C[C@@H]1CN([C@H](C)CO)C(=O)c2cc(NC(=O)Nc3cccc4ccccc34)ccc2O[C@@H]1CN(C)C(=O)Nc1ccccc1	-12.2% (inactive)
CCNc1nc(N)nc(Oc2ccc(OCCOc3ccccc3)nn2)n1	-13.6% (inactive)
CCOc1ccccc1NS(=O)(=O)N(C)C	-3.18% (inactive)
C[C@@H]1CN([C@@H](C)CO)C(=O)c2cccc(NC(=O)Nc3ccccc3)c2O[C@H]1CN(C)Cc1ccc(C(=O)Nc2ccccc2N)cc1	11.5% (inactive)
C[C@@H]1CN([C@H](C)CO)C(=O)c2cccc(NC(=O)Nc3ccccc3)c2O[C@H]1CN(C)Cc1ccc(C(=O)Nc2ccccc2N)cc1	50% (inactive)
C[C@H]1CN([C@@H](C)CO)C(=O)c2cccc(NC(=O)Nc3ccccc3)c2O[C@H]1CN(C)Cc1ccc(C(=O)Nc2ccccc2N)cc1	40% (inactive)
C[C@H](CO)N1C[C@H](C)[C@@H](CN(C)C(=O)NC2CCCCC2)Oc2ccc(NC(=O)Nc3cccc4ccccc34)cc2CC1=O	1.35% (inactive)
CC/C(=N\NC(=O)c1ccc2c(c1)OCO2)C12CC3CC(CC(C3)C1)C2	1.6% (inactive)
O=C(C(c1ccccc1)c1ccccc1)N1CCOCC1	-2.67% (inactive)
COc1ccc(C(=O)Oc2ccc(C(=S)N3CCOCC3)cc2)cc1	-8.09% (inactive)
COc1ccc(C(=O)Nc2nc3c(s2)CCCC3)cc1S(=O)(=O)N1CCCc2ccccc21	4.39% (inactive)
C[C@H]1CN([C@@H](C)CO)C(=O)c2cc(C#CC(C)(C)O)cnc2O[C@H]1CN(C)Cc1cncnc1	-18.5% [at 30 µM] (inactive)
CCCC#Cc1cnc2c(c1)C(=O)N([C@H](C)CO)C[C@H](C)[C@H](CN(C)C(=O)c1ccccc1)O2	21.1% (inactive)
COCC(=O)N(C)C[C@@H]1Oc2ncc(C#Cc3cccnc3)cc2C(=O)N([C@H](C)CO)C[C@H]1C	0.781% (inactive)
C[C@@H]1CN([C@H](C)CO)C(=O)Cc2cc(NC(=O)Nc3cccc4ccccc34)ccc2O[C@@H]1CN(C)C(=O)NC1CCCCC1	28.5% [at 30 µM] (inactive)
O=C(NNC(=S)NC1CCCCC1)c1ccc2c(c1)OCO2	31.1% (inactive)
Cc1ccc(Cl)cc1NC(=S)N(CCCN1CCOCC1)Cc1ccccn1	-1.59% (inactive)
COCCn1c(C)cc(C(=O)COC(=O)c2cc3c(s2)CCC3)c1C	8.83% (inactive)
O=C(c1ccccc1)c1ccc(-c2ccc(O)cc2)cc1	36.8% (inactive)

SMILES	activation (miR-122 inhibition)
O=C(OCc1ccccc1Cl)c1ccccc1C(=O)c1ccccc1	37.3% (inactive)
COCC(=O)NC[C@H]1[C@H](c2ccccc2)[C@@H](CO)N1C(=O)c1ccccc1	-6.6% (inactive)
CC(=O)Nc1ccc(S(=O)(=O)NCCc2ccc(S(N)(=O)=O)cc2)cc1	19.7% (inactive)
C[C@H]1CN([C@@H](C)CO)C(=O)Cc2cc(NC(=O)Nc3cccc4ccccc34)ccc2O[C@@H]1CN(C)C(=O)NC1CCCCC1	-0.862% (inactive)
CCC1(c2ccc(F)cc2)NC(=O)N(CC(=O)Nc2ccc(-c3nc4ccc(C)cc4s3)cc2)C1=O (stereo unspecified)	-7.83% (inactive)
COC(=O)c1sccc1NC(=S)Nc1ccc(F)cc1	3.83% (inactive)
COc1ccc(CCNC(=O)COC(=O)Cn2cnc3ccccc3c2=O)cc1	-8.09% (inactive)
Cc1ccc(Nc2nc(C(=O)NCc3ccco3)cs2)cc1	-0.096% (inactive)
O=c1c2c(nc3nc(SCc4ccccc4)[nH]n13)CCC2	4.6% (inactive)
Cc1ccc(CSc2nnc(-c3cccnc3)o2)cc1	-6.16% (inactive)
CN(C[C@H]1N[C@@H](CO)[C@H]1c1ccc(-c2cccc(F)c2)cc1)S(C)(=O)=O	-17% (inactive)
C[C@H]1CN([C@@H](C)CO)C(=O)c2cccc(NS(=O)(=O)c3ccccc3)c2O[C@H]1CN(C)Cc1ccc(C(=O)Nc2ccccc2N)cc1	36.4% [at 28.5 µM] (inactive)
C[C@@H]1CN([C@H](C)CO)C(=O)c2cccc(NS(=O)(=O)c3ccccc3)c2O[C@H]1CN(C)Cc1ccc(C(=O)Nc2ccccc2N)cc1	-2.83% (inactive)
CCCCC(O)(CCCC)C(=O)NN(C(=O)OC)c1ccccc1	-6.47% (inactive)
COc1ccc(C(=O)N[C@H](C(=O)Nc2nc3ccccc3[nH]2)C(C)C)cc1	15.5% (inactive)
CC(=O)N1[C@H](CNC(=O)C2CC2)[C@H](c2ccc(-c3ccccc3)cc2)[C@@H]1CO	1.49% (inactive)
O=C(N/N=C/c1cccc(F)c1)c1csc2c1CCCC2	-4.34% (inactive)
O=C(NC[C@H]1N[C@H](CO)[C@H]1c1ccccc1)c1ccccc1F	5.44% (inactive)
CC(C)NC(=O)N1[C@H](CO)[C@@H]2c3ccccc3N(C(=O)c3ccccc3F)C[C@@H]21	-8.81% (inactive)
CC(C)NC(=O)N1CC[C@@H]2[C@@H](CO)N(C)c3ccc(-c4cccc(F)c4)cc3[C@@H]21	15.3% [at 30 µM] (inactive)
CN1c2ccc(-c3cccc(F)c3)cc2[C@H]2[C@H](CCN2C(=O)C2CC2)[C@H]1CO	10% [at 30 µM] (inactive)
C[C@@H]1CN([C@H](C)CO)C(=O)c2cccc(NC(=O)C3CCOCC3)c2O[C@H]1CN(C)Cc1ccc2c(c1)OCO2	4.98% (inactive)
C[C@@H]1CN([C@@H](C)CO)C(=O)c2cccc(NC(=O)C3CCOCC3)c2O[C@@H]1CN(C)Cc1ccc2c(c1)OCO2	0.015% (inactive)

SMILES	activation (miR-122 inhibition)
C[C@@H]1CN([C@H](C)CO)C(=O)c2cccc(NC(=O)C3CCOCC3)c2O[C@@H]1CN(C)Cc1ccc2c(c1)OCO2	-9.26% (inactive)
C[C@@H]1CN([C@@H](C)CO)C(=O)c2cccc(NC(=O)C3CCOCC3)c2O[C@H]1CN(C)Cc1ccc2c(c1)OCO2	6.54% (inactive)
Cc1c(C(=O)Nc2ccccn2)oc2ccccc12	-5.01% (inactive)
Cc1ccccc1N(C(=O)CCCC(=O)Nc1ccccn1)C(C(=O)NC1CCCC1)c1ccc(O)cc1 (stereo unspecified)	27.4% (inactive)
O=C(NCCCN1CCN(Cc2ccccc2)CC1)c1nnc(Cc2c(F)cccc2Cl)o1	-15.8% (inactive)
COC(=O)c1c(NC(C)=O)sc(Cc2ccccc2)c1C	-7.43% (inactive)
O=C(Nc1ccccn1)c1cccc(S(=O)(=O)N2CCOCC2)c1	-7.05% (inactive)
CCC(=O)N1[C@H](CNC(=O)COC)[C@@H](c2ccc(-c3ccccc3)cc2)[C@@H]1CO	-7.61% (inactive)
Cc1ccc(S(=O)(=O)NCCC(=O)Oc2ccc3ccc(=O)oc3c2)cc1	-5.43% (inactive)
Cc1ccc2[nH]c(CNC(=O)C3CCCCC3)cc2c1	18.1% (inactive)
C[C@@H]1CN([C@@H](C)CO)C(=O)Cc2cc(NC(=O)Nc3cccc4ccccc34)ccc2O[C@H]1CN(C)C(=O)NC1CCCCC1	-1.72% (inactive)
COc1ccc(/C=N/NC(=O)COc2ccccc2-c2ccccc2)cc1	41.9% (inactive)
Cc1ccc(OCC(=O)Nc2cccc3c2CCCC3)cc1C	-7.15% (inactive)
CCOc1ccc(N2C(=O)Nc3ccccc3C2(O)C(=O)NCc2ccc3c(c2)OCO3)cc1 (stereo unspecified)	-15.3% (inactive)
Cc1cc(Cl)c(S(=O)(=O)N2CCCCCC2)cc1OCC(=O)NC1CCCCC1	-10.7% (inactive)
c1ccc(CSc2nnc(-c3cccnc3)o2)cc1	-14.5% (inactive)
C=CC(C)n1c(Br)nc2c1c(=O)[nH]c(=O)n2C (stereo unspecified)	-9.83% (inactive)
CS(=O)(=O)N(CC(=O)Nc1cccc(F)c1)c1cccc([N+](=O)[O-])c1	-3.67% (inactive)
Cc1c(-c2ccccc2)cn2c1-c1ccc(C)n1CC2	-6.24% (inactive)
O=C(CN1CCOCC1)Nc1cc(Cl)ccc1Cl	-6.17% (inactive)
CCn1c(CCNC(=O)c2ccc(OC)cc2)nnc1SCC(=O)Nc1ccccc1F	-10.9% (inactive)
COc1cc(OC)c(-c2nc3cnccc3n2C)cc1OC	-11.9% (inactive)
COC(=O)c1[nH]c2c(c1C)C(=O)CC(c1ccccc1)C2 (stereo unspecified)	24.6% (inactive)

SMILES	activation (miR-122 inhibition)
CCOC(=O)c1[nH]c2c(c1C)C(=O)CC(c1ccco1)C2 (stereo unspecified)	32.4% (inactive)
CCC(=O)N1[C@H](CO)[C@H](c2ccccc2)[C@@H]1CN(CC)C(=O)c1cccc(F)c1	1.39% (inactive)
Cc1ccc(NCc2nnc(SCC(=O)Nc3ccccc3)n2CC2CCCO2)c(C)c1 (stereo unspecified)	25% (inactive)
CC1CCN(C(=S)c2ccc(O)cc2)CC1	-8.51% (inactive)
CC1CCN(S(=O)(=O)c2ccc(NC(=O)Cc3cccs3)cc2)CC1	31.5% (inactive)
COCC(=O)Nc1ccc2c(c1)[C@@H]1C[C@H](CC(=O)NCc3ccccc3)O[C@H](CO)[C@@H]1O2	-10.4% (inactive)
O=C(C[C@@H]1C[C@H]2c3cc(NS(=O)(=O)c4ccc(F)cc4)ccc3O[C@H]2[C@H](CO)O1)NCc1ccc(Oc2ccccc2)cc1	25.6% (inactive)
COc1ccc(NC(=O)Nc2ccc3c(c2)CC(=O)N([C@@H](C)CO)C[C@@H](C)[C@H](CN(C)C(=O)NC(C)C)O3)cc1	-4.79% (inactive)
COc1ccc(NC(=O)Nc2ccc3c(c2)CC(=O)N([C@@H](C)CO)C[C@@H](C)[C@@H](CN(C)C(=O)NC(C)C)O3)cc1	0.145% (inactive)
C[C@@H]1CN([C@@H](C)CO)C(=O)c2cc(N(C)C)ccc2O[C@@H]1CN(C)C(=O)Nc1ccc(F)cc1	4.49% (inactive)
CC(=O)c1cccc(OCC(=O)Nc2ccccc2N2CCOCC2)c1	-6.02% (inactive)
COCCCn1c(=O)/c(=C\c2ccccc2OC(F)F)s/c1=C(/C#N)C(N)=O	-4.42% (inactive)
Cc1cc(C)c(C)c(S(=O)(=O)Nc2ccc(OCC(=O)O)cc2)c1C	-10.9% (inactive)
Cc1cc(O)c(C(C)C)cc1N=Nc1ccccc1C(=O)O	-4.09% (inactive)
Cc1ccc(C)c(S(=O)(=O)Nc2ccc(O)c3ccccc23)c1	20.6% (inactive)
C=CCn1cc(C(=O)N2CCc3ccccc3C2)c(=O)c2cc(S(=O)(=O)N(CC)CC)ccc21	6.72% (inactive)
CC(=O)c1cccc(NC(=O)C(C)N2CCc3ccccc3C2)c1 (stereo unspecified)	11% (inactive)
Cc1ccc(C(=O)Oc2ccc(C(=S)N3CCOCC3)cc2)cc1	5.32% (inactive)
Cc1ccc(CN2C(=O)C(C)(C)Oc3ccc(C(=O)N4CCCCC4)cc32)cc1	13.1% (inactive)
CCc1cccc(NC(=O)Cc2cn(C)c3ccccc23)c1	8.83% (inactive)
CCc1ccc(NC(=O)CN2CCc3ccccc3C2)cc1	-5.28% (inactive)
Cc1noc(C)c1NC(=O)Nc1ccc2c(c1)CC(=O)N([C@@H](C)CO)C[C@H](C)[C@@H](CN(C)Cc1ccc(Cl)c(Cl)c1)O2	10.7% (inactive)
